# Values of other authors as cited in PubChem BioAssay AID977611.
# Out of some 3,900 compounds screened, about 3,900 (100%) were called active. The limit is not given here; nearly all actives have Kd up to about 4200 µM. The set was probably picked from earlier hits. The list shows a part of the results. Numbered stars: 1 amine (or outer) side, 2 acyl side, 3 side chain; on linkers, the order of the positions; unused ones are H or OH. Where a SMILES comes first, the peptide text is derived from it. Non-standard residues stand in square brackets, D forms with d. Square brackets hold non-standard residues; d marks the D form. Residues, ends and D or L forms follow the SMILES beside them. Peptide text beside a SMILES is read from it. [ ]: non-standard residue; d: D form. ξ: configuration not given here. Lys(Me3) = C[N+](C)(C)CCCC[C@H](N)C(=O)O; Orn(CH(NH2)2) = NC(N)NCCC[C@H](N)C(=O)O; X1 = CNC(NC)NCCC[C@H](N[*:1])C(=O)[*:2]; ΔPro = O=C(O)[C@@H]1C=CCN1; Nva = CCC[C@H](N)C(=O)O; ξE = NC(CCC(=O)O)C(=O)O; Abu = CC[C@H](N)C(=O)O
# Experiment: PubChem AID 977611
# Conditions: PDB protein-ligand complexes, literature Kd
compound,measurement,setting,value
CC[C@H](NC(=O)[C@@H](NC(=O)[C@H](CC(C)C)NC(=O)[C@H](CC(=O)O)NC(=O)[C@H](CCC(N)=O)NC(=O)[C@H](CCC(=O)O)NC(=O)[C@@H](NC(=O)[C@@H]1CCCN1C(=O)[C@@H]1CCCN1C(=O)[C@@H](N)CC(C)C)[C@@H](C)O)[C@@H](C)O)C(=O)N[C@@H](CC(C)C)C(=O)N[C@@H](CC(C)C)C(=O)N[C@@H](C)C(=O)N[C@@H](CCC(=O)O)C(=O)O (H-LPPTEQDLT[Abu]LLAE-OH),Kd,"protein: nuclear coactivator 1 (NCoA-1) PAS-B domain, PDB entry 1oj5",0.8 µM (active)
H-DDDEDGYNPYTL-OH,Kd,"protein: CTD interacting domain of Protein NRD1, PDB entry 2mow",1.09 µM (active)
H-QAQGPPYPTYPGY-OH,Kd,"protein: ESCRT and ALIX binding region (EABR), PDB entry 3e1r",1.5 µM (active)
CNC(NC)NCCC[C@H](NC(=O)[C@H](C)N)C(=O)N[C@H](C(=O)N[C@@H](CCCC[N+](C)(C)C)C(=O)N[C@@H](CCC(N)=O)C(=O)N[C@H](C(=O)N[C@@H](C)C(=O)N[C@@H](C)C(=O)N[C@@H](C)C(N)=O)[C@@H](C)O)[C@@H](C)O (H-A[X1]T[Lys(Me3)]QTAAA-NH2),Kd,"protein: RAG2-PHD, PDB entry 2v87",25.1 µM (active)
C[C@H](N)C(=O)N[C@@H](CCCNC(N)N)C(=O)N[C@@H](CCCC[N+](C)(C)C)C(=O)N[C@@H](CO)C(=O)N[C@@H](C)C(=O)NCC(=O)N[C@@H](C)C(=O)N[C@@H](C)C=O (H-A[Orn(CH(NH2)2)][Lys(Me3)]SAGAA-aldehyde),Kd,"protein: Polycomb protein EED residues 77-441, PDB entry 3iiy",16 µM (active)
C[C@H](N)C(=O)N[C@@H](CCCN=C(N)N)C(=O)N[C@H](C(=O)N[C@@H](CCCC[N+](C)(C)C)C(=O)N[C@@H](CCC(N)=O)C(=O)N[C@H](C(=O)N[C@@H](C)C(=O)O)[C@@H](C)O)[C@@H](C)O (H-ART[Lys(Me3)]QTA-OH),Kd,"protein: human Spindlin1, PDB entry 4mzh",0.066 µM (active)
C[C@H](N)C(=O)N[C@@H](CCCN=C(N)N)C(=O)N[C@H](C(=O)N[C@@H](CCCC[N+](C)(C)C)C(=O)N[C@@H](CCC(N)=O)C(=O)N[C@H](C(=O)N[C@@H](C)C(=O)N[C@@H](CCCNC(N)=[N+](C)C)C(=O)N[C@@H](CCCCN)C(=O)O)[C@@H](C)O)[C@@H](C)O,Kd,"protein: human Spindlin1, PDB entry 4mzf",0.045 µM (active)
C[C@H](N)C(=O)N[C@@H](CCCNC(N)N)C(=O)N[C@H](C(=O)N[C@@H](CCCC[N+](C)(C)C)C(=O)N[C@@H](CCC(N)=O)C(=O)N[C@H](C(=O)O)[C@@H](C)O)[C@@H](C)O (H-A[Orn(CH(NH2)2)]T[Lys(Me3)]QT-OH),Kd,"protein: bromodomain PHD finger transcription factor, PDB entry 2f6j",2.7 µM (active)
C[C@H](N)C(=O)N[C@@H](CCCNC(N)N)C(=O)N[C@H](C(=O)N[C@@H](CCCC[N+](C)(C)C)C(=O)N[C@@H](CCC(N)=O)C(=O)N[C@H](C(=O)N[C@@H](C)C(=O)O)[C@@H](C)O)[C@@H](C)O (H-A[Orn(CH(NH2)2)]T[Lys(Me3)]QTA-OH),Kd,"protein: Histone-lysine N-methyltransferase MLL5, PDB entry 4l58",21 µM (active)
same,Kd,"protein: Inhibitor of growth protein 5, PDB entry 3c6w",2.4 µM (active)
same,Kd,"protein: Jumonji domain-containing protein 2A, PDB entry 2gfa",10.4 µM (active)
C[C@H](N)C(=O)N[C@@H](CCCNC(N)N)C(=O)N[C@@H](CCCC[N+](C)(C)C)C(=O)N[C@@H](CO)C(=O)N[C@@H](C)C(=O)O (H-A[Orn(CH(NH2)2)][Lys(Me3)]SA-OH),Kd,"protein: Polycomb protein EED residues 77-441, PDB entry 3iiw",36.4 µM (active)
CN(C)S(=O)(=O)c1ccsc1,Kd,"protein: Pantothenate synthetase (T2A, E77G mutation), PDB entry 4efk",3200 µM (active)
same,Kd,"protein: Pantothenate synthetase (T2A, E77G mutation), PDB entry 4g5y",1700 µM (active)
CC1(C)NC(N)NC(N)N1c1ccc(Cl)cc1 (centres undefined),Kd,"protein: Dihydrofolate reductase, PDB entry 4kne",1.26 µM (active)
CC(=O)NCCCCNc1ncnc2c1ncn2[C@@H]1O[C@H](CN(CCCNC(=O)Nc2ccc(C(C)(C)C)cc2)C(C)C)[C@@H](O)[C@H]1O,Kd,"protein: Histone-lysine N-methyltransferase, H3 lysine-79 specific DOT1L, PDB entry 4wvl",0.131 µM (active)
CCCCC/C=C\C\C=C/C=C/C=C/C[C@@H](O)CCCC(=O)O,Kd,"protein: Tablysin 15, PDB entry 3u3u",0.133 µM (active)
C[C@H](NC(=O)[C@H](CCCNC(N)N)NC(=O)[C@@H](N)CCCCN)C(=O)N[C@@H](CO)C(=O)N[C@@H](CCCNC(N)N)C(=O)N[C@@H](Cc1c[nH]c2ccccc12)C(=O)N[C@@H](CC(=O)O)C(=O)N[C@@H](CCC(=O)O)C(=O)N[C@H](C(=O)N1CCC[C@H]1C(=O)O)[C@@H](C)O (H-K[Orn(CH(NH2)2)]AS[Orn(CH(NH2)2)]WDETP-OH),Kd,"protein: Splicing factor 45(SPF45-UHM), PDB entry 2peh",1.1 µM (active)
C[C@H](N)C(=O)N[C@@H](CO)C(=O)N[C@@H](CCCN=C(N)N)C(=O)N[C@@H](Cc1c[nH]c2ccccc12)C(=O)N[C@@H](CC(=O)O)C(=O)N[C@@H](CCC(=O)O)C(=O)N[C@H](C(=O)N1CCC[C@H]1C(=O)O)[C@@H](C)O (H-ASRWDETP-OH),Kd,"protein: RNA-binding protein 39 CAPER-alpha, PDB entry 4oz1",2.4 µM (active)
CC(C)C[C@H](NC(=O)[C@H](CC(=O)O)NC(=O)[C@H](CO)NC(=O)[C@H](Cc1ccccc1)NC(=O)[C@@H](NC(=O)[C@@H](N)CCC(=O)O)[C@@H](C)O)C(=O)N[C@@H](Cc1c[nH]c2ccccc12)C(=O)N[C@@H](CCCCN)C(=O)N[C@@H](CC(C)C)C(=O)N[C@@H](CC(C)C)C(=O)N1CCC[C@H]1C(=O)O,Kd,"protein: E3 ubiquitin-protein ligase Mdm2 (E69A, K70A mutation), PDB entry 4hfz",1.9 µM (active)
same,Kd,"protein: human-mimic Mdm4 protein, PDB entry 2z5t",2.4 µM (active)
CC[C@H](N)C(=O)N[C@H](C(=O)N[C@@H](Cc1ccccc1)C(=O)N[C@@H](CO)C(=O)N[C@@H](CC(=O)O)C(=O)N[C@@H](CC(C)C)C(=O)N[C@@H](Cc1c[nH]c2ccccc12)C(=O)N[C@@H](CCCCN)C(=O)N[C@@H](CC(C)C)C(=O)N[C@@H](CC(C)C)C(=O)N1CCC[C@H]1C(=O)O)[C@@H](C)O (H-[Abu]TFSDLWKLLP-OH),Kd,"protein: native Mdm4 protein, PDB entry 2z5s",2.2 µM (active)
CC[C@H](C)[C@H](NC(=O)[C@H](CCC(=O)O)NC(=O)[C@H](CO)NC(=O)[C@@H](N)CCCNC(N)N)C(=O)N[C@H](C(=O)N[C@@H](CO)C(=O)N[C@H](C(=O)N[C@@H](C)C(=O)N1CC=C[C@H]1C(=O)N[C@@H](CO)C(=O)N[C@@H](CO)C(=O)N[C@@H](Cc1c[nH]c2ccccc12)C(=O)N[C@H](C(=O)N[C@H](C(=O)N1CCC[C@H]1C(=O)NCC(=O)N1CCC[C@H]1C(=O)O)C(C)C)C(C)C)[C@@H](C)O)[C@@H](C)CC (H-[Orn(CH(NH2)2)]SEIISTA[ΔPro]SSWVVPGP-OH),Kd,"protein: B-cell lymphoma 6 protein, PDB entry 3bim",1.32 µM (active)
CCC[C@H](NC(=O)[C@H](Cc1c[nH]c2ccccc12)NC(=O)[C@H](CC(C)C)NC(=O)[C@H](CC(=O)O)NC(=O)[C@H](CO)NC(=O)[C@H](Cc1ccccc1)NC(=O)[C@@H](NC(=O)C(N)CCC(=O)O)[C@@H](C)O)C(=O)N[C@@H](CC(C)C)C(=O)N[C@@H](CC(C)C)C(=O)N1CCC[C@H]1C(=O)N[C@@H](CCC(=O)O)C(=O)O (some centres undefined) (H-[ξE]TFSDLW[Nva]LLPE-OH),Kd,"protein: Mdm4 protein, PDB entry 3dab",0.21 µM (active)
